Measured values from paper PMC9911399, “Two distinct binding modes provide the RNA-binding protein RbFox with extraordinary sequence specificity”.
Residue numbers refer to the chain shown, from its start. Over roughly 16,000 sequences, “ka relative to ugcaugu” has its median near 0.0091; the highest 2% begin near 0.032. Only a selection was taken, and the highest values are over-represented in it overall.

T1: RBFOX1 RRM (Homo sapiens, UniProt Q9NWB1 109-208)
T1 sequence: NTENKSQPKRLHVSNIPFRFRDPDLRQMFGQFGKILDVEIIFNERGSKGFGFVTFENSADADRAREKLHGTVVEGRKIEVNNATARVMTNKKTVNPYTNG

B1: CGGCCUG (DNA:RNA)
RNA: GGGAGACCGGAAUUCAGAUUGUCCCGGCCUGUUAAAUCCCGUCGUAGCCACCA
DNA 1: CAATCTGAATTCCGGTCTCCC
DNA 2: TGGTGGCTACGACGGGATT
B2: GGGGGCC (DNA:RNA)
RNA: B1 RNA with C25G, C28G, C29G, U30C, G31C
DNA 1: CAATCTGAATTCCGGTCTCCC
DNA 2: TGGTGGCTACGACGGGATT
B3: GGGGCCG (DNA:RNA)
RNA: B1 RNA with C25G, C28G, U30C
DNA 1: CAATCTGAATTCCGGTCTCCC
DNA 2: TGGTGGCTACGACGGGATT
B4: CGGGCCC (DNA:RNA)
RNA: B1 RNA with C28G, U30C, G31C
DNA 1: CAATCTGAATTCCGGTCTCCC
DNA 2: TGGTGGCTACGACGGGATT
B5: GGGCCUG (DNA:RNA)
RNA: B1 RNA with C25G
DNA 1: CAATCTGAATTCCGGTCTCCC
DNA 2: TGGTGGCTACGACGGGATT
B6: GGGCCGU (DNA:RNA)
RNA: B1 RNA with C25G, U30G, G31U
DNA 1: CAATCTGAATTCCGGTCTCCC
DNA 2: TGGTGGCTACGACGGGATT
B7: GGGCCCU (DNA:RNA)
RNA: B1 RNA with C25G, U30C, G31U
DNA 1: CAATCTGAATTCCGGTCTCCC
DNA 2: TGGTGGCTACGACGGGATT
B8: GGGGCCC (DNA:RNA)
RNA: B1 RNA with C25G, C28G, U30C, G31C
DNA 1: CAATCTGAATTCCGGTCTCCC
DNA 2: TGGTGGCTACGACGGGATT
B9: CGGGCCG (DNA:RNA)
RNA: B1 RNA with C28G, U30C
DNA 1: CAATCTGAATTCCGGTCTCCC
DNA 2: TGGTGGCTACGACGGGATT

The binders below were run against T1, RBFOX1 RRM (assay: EMSA; HiTS-Eq, 1 nM pool, 10 min; buffer printed only for the single-RNA assays: 10 mM Tris pH 7.5, 150 mM NaCl, 3.4 mM EDTA, 0.001% NP-40, 30 C). Settings: tags: His6 N-terminal (pET28a); label: 5' 32P.
Outline: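 Relative association constants, normalised to the cognate motif, were derived by comparing read counts of each RNA species with those of the control reaction. The RNA sequenced was the free fraction, separated by 8% native PAGE after a 10 min equilibration in 50 µL of 1 nM 5′-radiolabelled RNA (7 randomized nucleotides) with increasing concentrations of purified wild-type or mutant RbFox RRM.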
In the case of B1, the binding signal is reported as 0.0257 KA relative to UGCAUGU.
In the case of B2, the binding signal is reported as 0.0256 KA relative to UGCAUGU.
In the case of B3, the binding signal is reported as 0.027 KA relative to UGCAUGU.
With B4 the binding signal was 0.0176 KA relative to UGCAUGU.
With B5 the binding signal was 0.0377 KA relative to UGCAUGU.
With B6 the binding signal was 0.0153 KA relative to UGCAUGU.
In the case of B7, the binding signal is reported as 0.00615 KA relative to UGCAUGU.
With B8 the binding signal was 0.0409 KA relative to UGCAUGU.
B9 was tested, and the binding signal was 0.0351 KA relative to UGCAUGU.
